High-throughput results from PubChem BioAssay.
Most compounds without a hit are left out; they make up all but 1.6% or so of the library.
KCNQ2 pot = potentiators of rat KCNQ2 potassium channel | Potassium voltage-gated channel subfamily KQT member 2 (Rattus norvegicus), O88943 | CHO-K1 KCNQ2, FluxOR thallium flux fluorescence; hits give high values | B-score at 10 µM | actives 0.54% (n = 310,000) | AID 2239, 2010;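 active = fluorescence ratio B-score at least 3 SD of library B-scores, with initial fluorescence B-score within 3 of them, cut at about 5.3 in these data; same plate scores as AID 2156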;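 also: B-score of peak minus minimum over baseline fluorescence ratio after K+ and Tl+ stimulus; positive B-score means potentiation of KCNQ2 with more thallium influx and brighter signal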
Target sequence (O88943 whole entry, looked up): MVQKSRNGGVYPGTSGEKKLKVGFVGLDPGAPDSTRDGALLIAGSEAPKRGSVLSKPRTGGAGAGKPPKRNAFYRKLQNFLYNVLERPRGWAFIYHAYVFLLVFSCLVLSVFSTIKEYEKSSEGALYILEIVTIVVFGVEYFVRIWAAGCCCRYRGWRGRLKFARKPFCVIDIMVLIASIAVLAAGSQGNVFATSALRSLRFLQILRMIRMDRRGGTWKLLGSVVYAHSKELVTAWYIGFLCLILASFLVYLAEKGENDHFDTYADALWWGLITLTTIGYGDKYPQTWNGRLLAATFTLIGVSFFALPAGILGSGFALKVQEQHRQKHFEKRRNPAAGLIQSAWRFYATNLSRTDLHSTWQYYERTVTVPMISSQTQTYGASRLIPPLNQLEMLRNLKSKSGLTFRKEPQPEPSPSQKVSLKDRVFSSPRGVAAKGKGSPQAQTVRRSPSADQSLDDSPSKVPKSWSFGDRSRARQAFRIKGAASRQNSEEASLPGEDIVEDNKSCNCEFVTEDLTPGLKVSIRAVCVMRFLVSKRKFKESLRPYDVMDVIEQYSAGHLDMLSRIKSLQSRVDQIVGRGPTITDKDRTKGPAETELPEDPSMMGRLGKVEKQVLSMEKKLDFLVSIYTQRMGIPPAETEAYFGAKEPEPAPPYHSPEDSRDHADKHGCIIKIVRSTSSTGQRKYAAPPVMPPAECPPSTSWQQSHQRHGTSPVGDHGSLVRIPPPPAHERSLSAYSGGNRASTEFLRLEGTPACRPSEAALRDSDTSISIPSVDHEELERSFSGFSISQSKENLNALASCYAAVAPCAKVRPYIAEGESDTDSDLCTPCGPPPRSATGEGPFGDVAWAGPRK
KCNQ2 inh = rat KCNQ2 potassium channel inhibitors, primary screen, cell-based, CHO-K1, FluxOR thallium flux, B-score; Potassium voltage-gated channel subfamily KQT member 2 (Rattus norvegicus), O88943; 20 min; hits give low values; B-score at 10 µM; actives 1.1% (n = 310,000); AID 2156, 2009;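 active = fluorescence ratio B-score at most minus 3 library SDs, with starting brightness B-score within 2 library SDs, cut at about -5.5 in these data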
Of the large screens only hits and unclear results are named; the others gave an inactive call.

Cc1cc(C)c(OCC(=O)Nc2ccccc2N2CCCCC2)c(C)c1	KCNQ2 inh -5.6
CCC1(c2ccccc2)C(=O)N(C(=O)OC(C)(C)C)N1C(=O)OC(C)(C)C (stereo not drawn)	KCNQ2 inh -6.5
CCCOc1ccc(C(=O)NNC(=O)c2cccc(S(=O)(=O)N3CCN(C(C)=O)CC3)c2)cc1OC	none (no result: KCNQ2 pot)
CC(C)C/C=C1\CCc2c([nH]c3ccccc23)C1=O	none
COc1ccc(/C=C2\Sc3ccc(C(=O)NCCN4CCCCCC4)cc3N(C)C2=O)cc1	KCNQ2 inh -6.4
COc1ccc(S(N)(=O)=O)cc1C(=O)NC1CCCc2ccccc21 (stereo not drawn)	none (no result: KCNQ2 pot)
Cc1cccc(NC(=S)NC(=O)c2cccs2)n1	none
CCOC(=O)C1CCCN(C(=O)c2[nH]c3ccc(OC)cc3c2C)C1 (stereo not drawn)	none (no result: KCNQ2 pot)
Cn1c2ccccc2c(=O)c2ccc(C#CC3(N)CCCCC3)cc21	KCNQ2 inh -7.3
O=C(C[n+]1cc(Br)cc(Br)c1)c1ccc(Cl)cc1	none (no result: KCNQ2 pot)
COc1cc(CNC(=O)c2cccc(COc3ccc(Cl)cc3)c2)cc(OC)c1	KCNQ2 inh -5.9
COc1cccc(OCc2cc(C3Nc4ccccc4C(=O)N3Cc3ccco3)ccc2OC)c1 (stereo not drawn)	KCNQ2 inh -5.9
CCOc1ccc(S(=O)(=O)N/N=C2/CC(c3ccccc3)Oc3ccccc32)cc1 (stereo not drawn)	none (no result: KCNQ2 pot)
CSCCC(NC(=O)c1ccc(Cl)cc1Cl)C(=O)OC1CCCCC1=O (stereo not drawn)	KCNQ2 inh -8.1
COC(=O)c1ccc(COc2c(F)c(F)cc(F)c2F)o1	none (no result: KCNQ2 pot)
CCOC(=O)C1=C(COC(=O)/C=C/c2cccc([N+](=O)[O-])c2)NC(=O)NC1C (stereo not drawn)	none
O=C(NCCc1ccccc1)/C(=C\c1cccc([N+](=O)[O-])c1)NC(=O)c1ccco1	none (no result: KCNQ2 pot)
Cc1ccc(C)c(N(CC(=O)NCc2ccco2)C(=O)CCC(=O)Nc2nccs2)c1	none
COc1cccc(/C=C/C(=O)N2CCN(S(=O)(=O)c3ccccc3)CC2)c1OC	none (no result: KCNQ2 pot)
O=C(CCc1nnc(-c2ccc(-c3ccccc3)cc2)o1)N1CCCCC1	none
Cc1cc(C(=O)OC(C(=O)Nc2ccc(C)c(Cl)c2)c2ccccc2)c(C)o1 (stereo not drawn)	KCNQ2 inh -5.8
CCCCCC1(C)NC(=S)N(c2ccccc2)N1 (stereo not drawn)	none (no result: KCNQ2 pot)
Cc1ccc(C)c(N(CC(=O)NC2CCCC2)C(=O)c2oc(C(C)(C)C)cc2C)c1	KCNQ2 inh -6.6
CCN1CCN(C(=O)c2ccc3c(c2)c(C)c(C)n3Cc2ccccc2)CC1	none (no result: KCNQ2 pot)
CC(c1ccccc1F)n1cc(C(=O)NCCCc2nc3ccccc3[nH]2)nn1 (stereo not drawn)	none (no result: KCNQ2 pot)
O=C(CN1CCN(C(=O)c2ccco2)CC1)Nc1ccc(F)cc1F	none (no result: KCNQ2 pot)
Cc1ccsc1/C=N/NC(=O)c1nnn(-c2nonc2N)c1CSc1ccccc1	none
CC(C)C1Cc2c(sc(NC(=S)NC(=O)c3ccccc3)c2C#N)CO1 (stereo not drawn)	none
CN(Cc1ccccc1)c1nc(-c2cccc([N+](=O)[O-])c2)nc2ccccc12	none (no result: KCNQ2 pot)
CN(C(=O)CC1C(=O)NCCN1CC(c1ccccc1)c1ccccc1)C(C1CC1)C1CC1 (stereo not drawn)	none (no result: KCNQ2 pot)
COC(=O)c1cn(C(=O)c2cc(OC)cc(OC)c2)c2ccccc12	KCNQ2 inh -6.3
C[C@H]1COC2=C1C(=O)C(=O)c1c2ccc2c1CCCC2(C)C	KCNQ2 inh -6.2
COc1ccc(CC(=O)NC(C)c2nnc(SCC(=O)Nc3cc(C)ccc3OC)n2C)cc1 (stereo not drawn)	none
Clc1ccccc1N1CCN(Cc2c[nH]c3ccccc23)CC1	none (no result: KCNQ2 pot)
O=C(Nc1ccccc1N1CCCC1)c1ccccc1Cl	KCNQ2 inh -6.1
Oc1oc(-c2cccc3ccccc23)nc1/C=N/c1nccs1	KCNQ2 pot 9.36
COc1cccc(NC(=O)CN(C)C(=O)c2cccc(S(=O)(=O)N3CCN(c4ccccc4)CC3)c2)c1	none
CC1CC(C)CN(C(=O)C(NS(=O)(=O)c2ccc(Br)s2)c2ccccc2)C1 (stereo not drawn)	none (no result: KCNQ2 pot)
O=C(COc1ccccc1)NCCSCc1ccccc1Cl	none (no result: KCNQ2 pot)
Cc1cc(C)n(-c2nc(NCCN(C)C)c3c4c(sc3n2)COC(C)(C)C4)n1	none
COc1ccc(C(CC(=O)c2ccccc2)C2CCCCC2=O)cc1 (stereo not drawn)	KCNQ2 inh -5.8
O=C(c1cnn2c(C(F)(F)F)cc(-c3ccco3)nc12)N1CCc2ccccc2C1	KCNQ2 inh -7
COc1ccc(Nc2nc(N3CCN(S(=O)(=O)N(C)C)CC3)nc3ccccc23)cc1	none
COc1ccccc1CNC(=O)COC(=O)c1n[nH]c2ccccc12	KCNQ2 inh -5.9
COC(=O)C1C2CCC(C2)C1C(=O)OCC(=O)c1ccccc1 (stereo not drawn)	none (no result: KCNQ2 pot)
NC(=O)CSc1nc2ccccc2c(=O)n1Cc1ccco1	none (no result: KCNQ2 pot)
